Source: PubChem BioAssay
TLR9-MyD88 block – TLR9-MyD88 interaction inhibition; 340,000 tested, 0.21% active; inhibition, % at 4.98 µM; CHO BLA complementation TLR9-MyD88, CCF4 FRET ratio;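 active means inhibition above the mean over all tested compounds plus 3 SD, cut at about 21% in these data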;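 further: 0% = DMSO only wells and 100% = clavulanate BLA inhibitor control wells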
NOD2-RIPK2 inh – blocks binding of human NOD2 to RIPK2; CHO BLA complementation NOD2-RIPK2, CCF4 ratio; O43353; inhibition, % at 4.98 µM; 360,000 tested, 0.38% active; in the data active means inhibition above about 21%;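 further: 0% = vehicle only and 100% = reference blocker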
TLR4-MyD88 BLA – TLR4-MyD88 interaction inhibition in cells. O00206+Q99836. HeLa CL3-4 TLR4/MyD88 BLA complementation, FRET ratio. inhibition, % at 8.4 µM. 200,000 tested, 0.18% active. AID 861; in the data active means inhibition above about 25%;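 further: 0% = vehicle and 100% = reference inhibitor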
Target sequence (O00206 whole entry, looked up): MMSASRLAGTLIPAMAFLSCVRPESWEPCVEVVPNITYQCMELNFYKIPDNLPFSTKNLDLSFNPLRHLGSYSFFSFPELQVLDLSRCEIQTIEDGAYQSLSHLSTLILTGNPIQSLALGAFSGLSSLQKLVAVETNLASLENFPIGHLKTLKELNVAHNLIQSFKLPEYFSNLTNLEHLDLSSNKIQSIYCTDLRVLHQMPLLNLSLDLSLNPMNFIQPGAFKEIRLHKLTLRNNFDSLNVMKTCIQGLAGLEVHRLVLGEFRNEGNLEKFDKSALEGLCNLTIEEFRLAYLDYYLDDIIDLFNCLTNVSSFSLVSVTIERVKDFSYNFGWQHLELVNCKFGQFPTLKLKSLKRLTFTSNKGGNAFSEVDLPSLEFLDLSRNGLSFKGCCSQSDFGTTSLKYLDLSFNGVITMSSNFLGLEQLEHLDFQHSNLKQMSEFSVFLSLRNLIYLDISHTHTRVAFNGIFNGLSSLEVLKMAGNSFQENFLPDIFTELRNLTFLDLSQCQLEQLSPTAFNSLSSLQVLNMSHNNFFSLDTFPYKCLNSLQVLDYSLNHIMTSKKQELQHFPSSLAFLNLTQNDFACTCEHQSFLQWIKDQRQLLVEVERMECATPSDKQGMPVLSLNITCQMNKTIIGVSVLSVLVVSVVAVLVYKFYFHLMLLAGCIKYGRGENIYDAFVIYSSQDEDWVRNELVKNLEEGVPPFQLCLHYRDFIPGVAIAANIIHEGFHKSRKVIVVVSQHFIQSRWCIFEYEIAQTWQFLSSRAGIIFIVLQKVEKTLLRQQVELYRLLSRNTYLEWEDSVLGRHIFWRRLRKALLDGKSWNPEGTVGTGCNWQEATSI
Target sequence (Q99836 whole entry, looked up): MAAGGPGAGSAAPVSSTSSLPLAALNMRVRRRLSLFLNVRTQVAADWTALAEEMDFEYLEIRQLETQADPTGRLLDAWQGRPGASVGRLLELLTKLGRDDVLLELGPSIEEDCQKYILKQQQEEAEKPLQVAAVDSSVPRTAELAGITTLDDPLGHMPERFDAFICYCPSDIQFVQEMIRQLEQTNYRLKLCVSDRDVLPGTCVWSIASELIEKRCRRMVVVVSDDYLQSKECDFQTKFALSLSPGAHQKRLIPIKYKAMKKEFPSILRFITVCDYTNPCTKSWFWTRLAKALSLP
Myeloid diff 2 – promotes myeloid progenitor differentiation; calls only at 10 µM; 360,000 tested, 1% active; ER-HoxA9 myeloid progenitors, lysozyme-GFP differentiation, flow cytometry;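 active means normalized GFP-positive differentiation at or above the plate's own cutoff, the solvent-only control mean plus 3 SD; inconclusive means no clear call, values can overlap the other calls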;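 further: cells exposed to compound for four days before flow analysis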
TLR9-MyD88 conf – TLR9-MyD88 interaction inhibition, confirmation; CHO TLR9/MyD88 BLA complementation, CCF4 FRET ratio; 680 tested, 51% active; inhibition, % at 4.98 µM; shares compounds with TLR9-MyD88 block;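 active means mean inhibition across three repeats above about 21% taken from the earlier screen, limit read from the data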;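 further: blue over green emission ratio reports constitutive TLR9 MyD88 association via BLA complementation; 0% = DMSO vehicle wells and 100% = clavulanate BLA inhibitor wells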
BLA counter-1 – non-selective beta-lactamase inhibitors in TLR9-MyD88 counter-screen. shares compounds with TLR9-MyD88 block. CHO-BLA cells, CCF4 FRET ratio, BLA reporter. inhibition, % at 4.98 µM. 680 tested, 7% active. AID 540251;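 active means mean inhibition above a 50% cutoff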;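 further: counterscreen of TLR9-MyD88 hits on CMV-driven BLA in CHO-K1 cells; 0% = DMSO alone and 100% = clavulanate blocking BLA; higher means less blue over green ratio so more BLA blockade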
TLR9 CHO tox – CHO cell toxicity counter-screen for TLR9-MyD88 inhibitors; inhibition, % at 4.98 µM; AID 588336; shares compounds with TLR9-MyD88 block; 680 tested, 39% active; TLR9-MyD88 CHO cells cytotoxicity, luminescence; in the data active means inhibition above about 11%
Myeloid diff CP1 – promotes myeloid progenitor differentiation. shares compounds with Myeloid diff 2. ER-HoxA9 myeloid progenitors, GFP/Mac1 double-positive flow. calls only. 2,300 tested, 2% active;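 active means share of green or green-and-red cells above 9 and 9% in run 1 or 4 and 3% in run 2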
GFP autofluor – counter-screen for myeloid differentiation promoters: compound fluorescence | shares compounds with Myeloid diff 2 | ER-HoxA9 myeloid progenitors, no estrogen, GFP autofluorescence flow cytometry; vehicle wells 0%, positive control 100% | fluorescence response, % (no concentration beside the values) | 2,300 tested, 7.4% active;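 active means over 5% cells positive for green fluorescent reporter, or over 2% positive for both it and APC stain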;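 further: range taken on the double positive population between DMSO and positive control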
NOD2 RIPK2 conf – confirmation of human NOD2-RIPK2 interaction inhibitors; inhibition, % at 4.98 µM; shares compounds with NOD2-RIPK2 inh; CHO cells, NOD2-RIPK2 BLA complementation, CCF4 FRET; 1,200 tested, 70% active;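 active means mean inhibition across replicates above a set limit taken from the earlier primary screen, cut at about 21% in these data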;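 further: 0% = DMSO-only wells and the high end = clavulanate BLA-blocked wells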
BLA counter-2 – NOD2-RIPK2 counterscreen BLA reporter activity; inhibition, % at 4.98 µM; 1,200 tested, 57% active; shares compounds with NOD2-RIPK2 inh; CHO BLA reporter, CCF4 FRET ratio;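 active means mean inhibition above the low-control mean inhibition plus three low-control SD, cut at about 11% in these data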;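 further: 0% = DMSO only wells and 100% = clavulanate high control wells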
Starred values were filed as active, the others as inactive; i = inactive; ? = inconclusive; nt = no result shown; + = active, no number. This is a sample that favours compounds with a hit; in the whole collection about 1.5% have one here.

SMILES	TLR9-MyD88 block	NOD2-RIPK2 inh	TLR4-MyD88 BLA	Myeloid diff 2	TLR9-MyD88 conf	BLA counter-1	TLR9 CHO tox	NOD2 RIPK2 conf	BLA counter-2	others
CCOC(=O)[C@]12CCCC=C1N(CCC1=CCCCC1)C(=O)[C@H](CC(=O)N1CCC(c3ccccc3)CC1)C2	nt	-11	nt	i	nt	nt	nt	nt	nt
Cc1ccc(-n2sc3cc(F)ccc3c2=O)c(C)c1	30*	38*	nt	i	19	-1	85*	26*	15*
CC[C@]12c3[nH]c4ccccc4c3CCN1C(=O)C(CC(=O)NCCc1ccccn1)C[C@@H]2C(=O)N1CCN(C(=O)C2CC2)CC1 (stereo not given in full)	9	-4	nt	i	nt	nt	nt	nt	nt
O=C(c1nc2n(n1)C(c1ccc(Cl)cc1)C=C(c1ccccc1)N2)N1CCOCC1 (stereo not given)	42*	48*	22	i	12	12	1	27*	21*
CCC(=O)N/C(N)=N/c1nc(C)c2cc(C)c(C)cc2n1	nt	-10	nt	i	nt	nt	nt	nt	nt
CS(=O)(=O)c1nc(S(=O)(=O)c2ccc(Cl)cc2)c(N2CCOCC2)s1	-5	9	nt	i	nt	nt	nt	nt	nt	Myeloid diff CP1=i;GFP autofluor=0
CS(=O)(=O)N1CCC(C(=O)Nc2cc(Cl)c(Cl)cc2Cl)CC1	2	7	nt	i	nt	nt	nt	nt	nt	Myeloid diff CP1=i;GFP autofluor=2
CC1=CC(=C(C#N)C#N)c2ccccc2N1C	-2	-17	3	i	nt	nt	nt	nt	nt	Myeloid diff CP1=i;GFP autofluor=2
O=Nc1c(O)n(Cc2c(Cl)cccc2Cl)c2ccccc12	35*	29*	-3	i	14	24	6	36*	42*
C1=C(c2ccccc2)Nc2ncnn2C1c1ccccc1 (stereo not given)	25*	35*	nt	i	11	12	1	1	5
CCNC(=O)C1CCCN(C(=O)c2cccc(OC(F)(F)F)c2)CC1 (stereo not given)	nt	7	nt	i	nt	nt	nt	nt	nt
Cc1ccc(/C=C/c2onc(C)c2S(=O)(=O)N2CCC(C(=O)N3CCCCC3)CC2)cc1	7	1	nt	i	nt	nt	nt	nt	nt	Myeloid diff CP1=i;GFP autofluor=0
Cn1c(CNC(=O)CCNC(=O)c2ccccc2)cc(=O)n(C)c1=O	26*	3	nt	i	2	2	0	nt	nt
COc1ccc(C(=O)/C=C/c2ccc(N(C)C)cc2)c(OC)c1	36*	59*	nt	+	29*	31	0	62*	66*
O=C(NC1CCN(Cc2ccccc2)CC1)C1CCCN(c2nnc(-n3cccc3)s2)C1 (stereo not given)	0	-6	-11	i	nt	nt	nt	nt	nt	Myeloid diff CP1=i;GFP autofluor=0
O=[N+]([O-])c1ccc(C2=NN(c3ccccc3)C(c3ccco3)C2)cc1 (stereo not given)	59*	41*	nt	+	40*	41	5	73*	69*
Cc1n[nH]c(C)c1N1C(=O)c2cccc3c(N4CCCCCC4)ccc(c23)C1=O	27*	38*	17	+	16	18	6	32*	42*
Cc1ccccc1CS(=O)(=O)c1ncc(Cl)c(C(=O)Nc2ccc(F)cc2)n1	34*	94*	nt	?	34*	20	90*	83*	33*
O=S(=O)(Nc1cccc2cccnc12)c1ccccc1	35*	39*	nt	?	18	7	98*	54*	18*
CC(C)c1cc(Cn2c3ccccc3c(=O)n2C(C)Cn2cc(CCCC#N)nn2)on1 (stereo not given)	nt	-8	nt	i	nt	nt	nt	nt	nt
Cc1ccc(C(=O)Sc2cccccc2=O)cc1	30*	35*	nt	?	21*	11	99*	48*	16*
CCOC(=O)c1sc2nc(N3CCOCC3)c3c(c2c1N)CCCC3	-2	3	-2	i	nt	nt	nt	nt	nt
CN(Cc1nc(-c2cnccn2)no1)CC1(c2ccccc2)CC1(C)C (stereo not given)	-12	3	2	i	nt	nt	nt	nt	nt
CC1(C(=O)NS(=O)(=O)c2ccc(Cl)cc2)CCN1C(=O)c1ccco1 (stereo not given)	nt	-5	nt	i	nt	nt	nt	nt	nt
O=C(CCCn1c(=S)[nH]c2cc3c(cc2c1=O)OCO3)N1CCN(c2ncccn2)CC1	1	-2	4	i	nt	nt	nt	nt	nt	Myeloid diff CP1=i;GFP autofluor=0
SMILES	TLR9-MyD88 block	NOD2-RIPK2 inh	TLR4-MyD88 BLA	Myeloid diff 2	TLR9-MyD88 conf	BLA counter-1	TLR9 CHO tox	NOD2 RIPK2 conf	BLA counter-2	others
COc1ccc(OC)c(NC(=O)Nc2nc(C(N)CCc3ccccc3)cs2)c1 (stereo not given)	nt	2	nt	i	nt	nt	nt	nt	nt
C/C(=N\NC(=O)C1CCCN(S(=O)(=O)c2ccccc2)C1)c1ccccn1 (stereo not given)	7	8	-7	nt	nt	nt	nt	nt	nt	Myeloid diff CP1=i;GFP autofluor=1
COc1ccc(-c2nc(NC(=O)C3CC(=O)N(Cc4ccco4)C3)sc2C)cc1 (stereo not given)	-33	2	nt	i	nt	nt	nt	nt	nt	Myeloid diff CP1=i;GFP autofluor=0
Cc1ccc(C(=O)O)cc1N1C(=O)c2cccc3c([N+](=O)[O-])ccc(c23)C1=O	29*	56*	nt	nt	26*	22	-3	45*	39*
Fc1cccc(/C=N/Nc2ccc(Cl)nn2)c1	23*	5	nt	i	2	0	3	nt	nt
O=C(/C=N/O)Nc1ccc2sc3ccccc3c2c1	34*	21*	nt	i	8	6	3	20	15*
O=c1c2ccccc2sn1-c1ccc(F)cc1	32*	35*	nt	?	9	0	58*	37*	2
CN1/C(=C\C(=O)c2cncc(Br)c2)C(C)(C)c2ccccc21	22*	14	16	+	10	14	26*	nt	nt	Myeloid diff CP1=i;GFP autofluor=20*
Cc1cc(/C=C2\Cc3ccccc3C2=O)c(C)n1-c1ccccc1	21*	10	1	+	19	23	8	nt	nt	Myeloid diff CP1=i;GFP autofluor=11*
CCOC(=O)Cc1csc(/N=C/c2c(O)n(-c3ccccc3C(F)(F)F)c(=O)c3ccccc23)n1	22*	9	18	i	8	9	10	nt	nt
Cc1nc(SCC(=O)N(C)C2(C#N)CCCCC2)c2ccccc2n1	-10	1	nt	i	nt	nt	nt	nt	nt	Myeloid diff CP1=i;GFP autofluor=4
Nc1nc(-c2ccc(Oc3ccccc3)cc2)c(CC(=O)O)s1	-10	2	nt	i	nt	nt	nt	nt	nt	Myeloid diff CP1=i;GFP autofluor=0
CC1=Nc2nc(N3CCCCC3)c(C#N)c3c4c(nc(c23)N1)N(c1ccc(C(C)C)cc1)C(=O)C4	1	-6	4	+	nt	nt	nt	nt	nt	Myeloid diff CP1=i;GFP autofluor=0
CCN(CC)Cc1c(O)ccc2c([N+](=O)[O-])c(C)n(-c3ccc(OC)cc3)c12	2	3	2	+	nt	nt	nt	nt	nt	Myeloid diff CP1=i;GFP autofluor=0
CCOc1ccc(OCc2ccc(C(=O)NN)o2)cc1	12	-2	nt	+	nt	nt	nt	nt	nt	Myeloid diff CP1=i;GFP autofluor=0
CC(=O)Nc1cccc(/C(C)=N/NC(=O)c2cccc(S(=O)(=O)N3CCCC3)c2)c1	4	5	nt	i	nt	nt	nt	nt	nt
